Our source for the sensor-assay potency score (higher = more potent) values is the OligoGym collection.
Also: reference of the scale not given here.

For one test, the target named is VAX1. Description: pooled miR-30 sensor sort-seq; sequence = guide strand. As to conditions: shRNA.
Sequence TTCTTCTGCTTGGTGCGCCGGT came in with a sensor-assay potency score (higher = more potent) of -0.49.

As to TTCTTTATTGTTGGTCCGGGAG, the sensor-assay potency score (higher = more potent) is -1.06.

TTGGGCAGGATGATCTCTCGGA returned a sensor-assay potency score (higher = more potent) of -0.0889.

Consider TCTCGGACCAGGATCCGGCGGC, for which the sensor-assay potency score (higher = more potent) is -0.716.

In the case of TTTTGTTACAATCCTCAGCAGC, the sensor-assay potency score (higher = more potent) was -0.447.

For TGGAACTCCATCTCCAGCCGAT, the sensor-assay potency score (higher = more potent) was -1.

TACTTTTGTTACAATCCTCAGC: the sensor-assay potency score (higher = more potent) was -0.412.

Take TTTACTTTTGTTACAATCCTCA: the sensor-assay potency score (higher = more potent) was -0.228.

The sequence TTCTTTTGTTTTTTTATCCCGC registered a sensor-assay potency score (higher = more potent) of -0.672.

TTTGTTTTTTTATCCCGCGTTT: the sensor-assay potency score (higher = more potent) is -0.944.

Sequence TTACTTTTGTTACAATCCTCAG registered a sensor-assay potency score (higher = more potent) of -1.22.

Sequence TTTTGTTTTTTTATCCCGCGTT returned a sensor-assay potency score (higher = more potent) of -0.396.

The next test addresses VDAC1. The description is as above. As to conditions: shRNA.
As to TAGTGTATTGTCGGTATTCCAT, the sensor-assay potency score (higher = more potent) was -0.621.

Regarding TCTTCCACAGTAATCTCGGTGC, the sensor-assay potency score (higher = more potent) is -0.38.

For the sequence TTTTGTTTTCAAATCAAGCTTT, the sensor-assay potency score (higher = more potent) is -0.155.

In turn, TATCCTAAACCTATCAGGCTGG registered a sensor-assay potency score (higher = more potent) of -0.545.

TTCACTTTAGCCGAGAAGCAGG returned a sensor-assay potency score (higher = more potent) of -0.473.

Sequence TTAGAGTCTGAGTGTATCCTAA displayed a sensor-assay potency score (higher = more potent) of -0.253.

ATTCACATTAGTGTGAAGCTGG had a sensor-assay potency score (higher = more potent) of 0.0233.

In turn, TTACTGTTTCCTGCTGTCCAGG showed a sensor-assay potency score (higher = more potent) of -1.19.

Regarding TTCTCTGTAAACGTCAGGCCGT, the sensor-assay potency score (higher = more potent) was -0.7.

On to TTTGTTTTCAAATCAAGCTTTA, for which the sensor-assay potency score (higher = more potent) was -0.535.

TCTGAGTGTATCCTAAACCTAT gave a sensor-assay potency score (higher = more potent) of -0.562.

For TAGGTGAGAAGGATGAATCGAA, the sensor-assay potency score (higher = more potent) was found to be 0.744.
